Our source for the outcome and inhibition values is PubChem BioAssay.

For assay [1], the system named is TRPC4 beta (transient receptor potential cation channel C4), mouse. The assay can be described thus: activators of mouse TRPC4 channel, confirmation, cell-based, Fluo4 calcium, HEK293 TRPC4beta/mu-opioid, duplicates, 10 µM (AID 2426;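 active means fluorescence ratio normalized to control raised more than 50% in primary screen plus both repeat runs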). The conditions noted are these: Fluo4 calcium fluorescence, at 10 µM; hits give high values.
In assay [2] the test system is transient receptor potential cation channel C4 beta (TRPC4), mouse. The assay can be described thus: activators of mouse TRPC4 channel, confirmation, cell-based, second round, Fluo4, HEK293 TRPC4beta/mu-opioid, 1 µM (AID 2461;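 active means primary screen active and over 50% activation in each of two duplicate runs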). The following applies: Fluo4 calcium fluorescence, at 1 µM; hits give high values.
The subject of assay [3] is TRPC4 (transient receptor potential cation channel C4 beta), mouse. The assay is described as follows: positive allosteric modulators of mouse TRPC4, confirmation, cell-based, second round, Fluo-4, HEK293 TRPC4beta/mu-opioid, 1 µM (AID 2554;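 active means primary screen hit whose fluorescence ratio, in both repeats, exceeds the weak agonist control mean by 3 SD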). The conditions noted are these: DAMGO EC20, Fluo-4 calcium flux, at 1 µM; hits give high values.
In assay [4] the test system is TRPC4 beta (transient receptor potential cation channel C4), mouse. The assay is described as follows: positive allosteric modulators of mouse TRPC4, confirmation, cell-based, Fluo-4, HEK293 TRPC4beta/mu-opioid (AID 2555;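 active means primary screen hit whose calcium fluorescence ratio, in both repeats, exceeds the weak agonist control mean by 3 SD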). The conditions noted are these: DAMGO EC20, Fluo-4 calcium flux, at 10 µM; hits give high values.
The target of assay [5] is Short transient receptor potential channel 4 (Mus musculus) (UniProt Q9QUQ5). The assay is described as follows: inhibitors of mouse TRPC4 channel, confirmation, cell-based, Fluo4, HEK293 TRPC4beta/mu-opioid (AID 2636;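 active means calcium signal cut by more than 3 SD below the full-agonist control yet still positive, in both repeats and the earlier primary screen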). The conditions noted are these: DAMGO, Fluo4 calcium flux, at 10 µM; hits give high values.
Sequence of Short transient receptor potential channel 4 (Mus musculus) (Q9QUQ5 whole entry, looked up): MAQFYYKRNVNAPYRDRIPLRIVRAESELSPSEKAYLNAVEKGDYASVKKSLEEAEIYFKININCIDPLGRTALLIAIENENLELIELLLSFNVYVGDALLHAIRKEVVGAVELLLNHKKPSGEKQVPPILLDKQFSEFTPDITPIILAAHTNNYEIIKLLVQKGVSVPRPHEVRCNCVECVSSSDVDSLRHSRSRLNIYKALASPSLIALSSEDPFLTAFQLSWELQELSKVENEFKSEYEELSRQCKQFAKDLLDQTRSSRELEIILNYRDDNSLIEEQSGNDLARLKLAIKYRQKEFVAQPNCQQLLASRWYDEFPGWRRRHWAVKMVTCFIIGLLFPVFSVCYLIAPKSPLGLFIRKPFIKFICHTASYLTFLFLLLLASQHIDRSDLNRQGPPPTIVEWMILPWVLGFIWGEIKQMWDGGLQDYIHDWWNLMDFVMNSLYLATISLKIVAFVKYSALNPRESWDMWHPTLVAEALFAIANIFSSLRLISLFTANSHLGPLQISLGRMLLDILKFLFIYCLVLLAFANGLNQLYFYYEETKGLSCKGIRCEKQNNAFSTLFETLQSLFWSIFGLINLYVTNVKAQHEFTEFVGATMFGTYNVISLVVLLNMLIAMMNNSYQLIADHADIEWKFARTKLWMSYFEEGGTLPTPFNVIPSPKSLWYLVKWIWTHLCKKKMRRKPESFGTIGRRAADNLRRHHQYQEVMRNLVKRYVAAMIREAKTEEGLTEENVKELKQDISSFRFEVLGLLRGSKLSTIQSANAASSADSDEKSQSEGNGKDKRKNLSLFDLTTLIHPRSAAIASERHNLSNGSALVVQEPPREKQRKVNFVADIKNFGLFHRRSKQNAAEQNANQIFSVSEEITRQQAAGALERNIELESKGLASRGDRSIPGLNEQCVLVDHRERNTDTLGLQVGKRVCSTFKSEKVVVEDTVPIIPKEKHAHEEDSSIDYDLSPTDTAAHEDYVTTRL
Assay [6] has the same target. The assay can be described thus: inhibitors of mouse TRPC4 channel, confirmation, cell-based, second round, Fluo4, HEK293 TRPC4beta/mu-opioid, 1 µM (AID 2637;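 active means calcium signal ratio cut to more than 3 SD under the fully stimulated control mean yet still positive, in both repeats and the primary screen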;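 on inhibition: percent of integrated ratio relative to wells lacking test compound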). The following applies: Fluo4 calcium flux, DAMGO, at 1 µM; hits give high values.
Assay [7] has the same target. The assay is described as follows: mouse TRPC4 channel activators, dose response, cell-based, HEK293 TRPC4/mu-opioid, Fluo-4 calcium (AID 434937;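 active means primary screen activator hit with a dose response curve and TRPC4 channel activation at any tested dose; inactive means no activation, no dose response, or not a primary hit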).
The target is the same in assay [8]. The assay is described as follows: TRPC4 positive allosteric modulators, dose response, cell-based, HEK293 TRPC4/mu-opioid, Fluo-4 calcium, EC20 DAMGO (AID 434941;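 active means earlier screen potentiator hit that boosts the TRPC4 ion channel at some dose, with a dose response; inactive means no potentiation, no dose response, or not a prior hit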;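 further: calcium entry triggered by an EC20 dose of DAMGO at the co-expressed mu-opioid receptor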).
Assay [9] has as its target Short transient receptor potential channel 6 (Mus musculus) (UniProt Q61143). The assay is described as follows: inhibition of mouse TRPC6 channel, confirmation, selectivity assay for TRPC4 inhibitor project, cell-based, HEK293, membrane potential dye, duplicate (AID 434948;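 active means active in primary screen and both duplicates, each dropping signal beyond three positive-control SD with fluorescence still positive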). The conditions noted are these: HEK293 TRPC6, membrane potential dye fluorescence, at 10 µM, stimulated with maximal-effect acetylcholine; hits give high values.

The target is the same in assay [10]. The assay is described as follows: activation of mouse TRPC6 channel, confirmation, selectivity assay for TRPC4 activator project, cell-based, HEK293, membrane potential dye, duplicate (AID 434950;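 active means membrane potential signal rise above negative control mean plus 3 SD in both duplicates, also active in the earlier TRPC4 screen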). The following applies: HEK293 TRPC6, membrane potential fluorescence, at 10 µM; hits give high values.
Assay [11] shares this target. The assay can be described thus: TRPC6 potentiation by TRPC4 potentiator hits, confirmation, selectivity assay for TRPC4 potentiator project, HEK293 cells, membrane potential dye, duplicate (AID 434952). The following applies: HEK293 TRPC6, membrane potential dye fluorescence, at 10 µM, maximal acetylcholine added after compound; hits give high values.
Assay [12] deals with Short transient receptor potential channel 4 (Mus musculus) (UniProt Q9QUQ5). The assay can be described thus: calcium flux activators in TRPC4/5HT1a cells, counter-screen for TRPC4 activator project, cell-based, second counter screen, HEK293 TRPC4/5HT1a, Fluo-4 (AID 434977;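 active means calcium signal rise above buffer-control mean plus 5 SD in both duplicates, and also a hit in the primary screen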). The conditions noted are these: Fluo-4 calcium flux, at 10 µM; hits give high values.
The nature of assay [13]: calcium flux inhibitors in TRPC4/5HT1a cells, confirmation, counter-screen for TRPC4 inhibitor project, cell-based, second counter screen, HEK293 TRPC4/5HT1a, Fluo-4 (AID 434978;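 active means primary screen active whose calcium signal fell more than 3 SD beyond the full-serotonin control mean in both duplicate plates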;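 on outcome: serotonin given first at submaximal then at maximal dose after compound preincubation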). The conditions noted are these: Fluo-4 calcium flux, at 10 µM, serotonin added to trigger calcium flux; hits give high values.
Assay [14] deals with TRPC4 (mouse), co-expressed with 5HT1a in HEK293. The assay is described as follows: calcium flux potentiators in TRPC4/5HT1a cells, confirmation, counter-screen for TRPC4 potentiator project, cell-based, second counter screen, HEK293 TRPC4/5HT1a, Fluo-4 (AID 434979;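 active means signal rise over 3 SD above mean of control wells given weak agonist, in both repeats and first screen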). The conditions noted are these: Fluo-4 calcium flux, at 10 µM, serotonin added at its EC20 dose; hits give high values.

A short description of assay [15]: calcium flux activation in mu-opioid HEK293 cells, confirmation, counter-screen for TRPC4 activator project, cell-based, HEK293 mu-opioid receptor line (AID 449723;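 active means hit in primary screen, with calcium signal over 5 SD above buffer well mean in both duplicates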;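 further: counter screen cells carry the mu-opioid receptor alone and lack TRPC4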). The conditions noted are these: Fluo-4 calcium fluorescence, at 10 µM; hits give high values.
The nature of assay [16]: calcium flux enhancement in mu-opioid HEK293 cells, confirmation, counter-screen for TRPC4 allosteric potentiator project, cell-based, HEK293 mu-opioid receptor line (AID 449724;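 active means calcium signal rise more than 3 SD above the low-dose agonist control mean, in both duplicate plates and the primary screen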;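 further: HEK293 cells carrying mu-opioid receptor only with no TRPC4 channel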). The following applies: Fluo-4 calcium flux, at 10 µM, compound added before EC20 DAMGO stimulus; hits give high values.

For part of these data: Potency and affinity values are given separately. Activity calls are given as the source filed them.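 How the source made its calls, unless noted: active means compound raising the membrane signal above positive-control mean plus 3 SD in both repeats, and a primary screen hit; inactive means the rest.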

Sequence of Short transient receptor potential channel 6 (Mus musculus) (Q61143 whole entry, looked up): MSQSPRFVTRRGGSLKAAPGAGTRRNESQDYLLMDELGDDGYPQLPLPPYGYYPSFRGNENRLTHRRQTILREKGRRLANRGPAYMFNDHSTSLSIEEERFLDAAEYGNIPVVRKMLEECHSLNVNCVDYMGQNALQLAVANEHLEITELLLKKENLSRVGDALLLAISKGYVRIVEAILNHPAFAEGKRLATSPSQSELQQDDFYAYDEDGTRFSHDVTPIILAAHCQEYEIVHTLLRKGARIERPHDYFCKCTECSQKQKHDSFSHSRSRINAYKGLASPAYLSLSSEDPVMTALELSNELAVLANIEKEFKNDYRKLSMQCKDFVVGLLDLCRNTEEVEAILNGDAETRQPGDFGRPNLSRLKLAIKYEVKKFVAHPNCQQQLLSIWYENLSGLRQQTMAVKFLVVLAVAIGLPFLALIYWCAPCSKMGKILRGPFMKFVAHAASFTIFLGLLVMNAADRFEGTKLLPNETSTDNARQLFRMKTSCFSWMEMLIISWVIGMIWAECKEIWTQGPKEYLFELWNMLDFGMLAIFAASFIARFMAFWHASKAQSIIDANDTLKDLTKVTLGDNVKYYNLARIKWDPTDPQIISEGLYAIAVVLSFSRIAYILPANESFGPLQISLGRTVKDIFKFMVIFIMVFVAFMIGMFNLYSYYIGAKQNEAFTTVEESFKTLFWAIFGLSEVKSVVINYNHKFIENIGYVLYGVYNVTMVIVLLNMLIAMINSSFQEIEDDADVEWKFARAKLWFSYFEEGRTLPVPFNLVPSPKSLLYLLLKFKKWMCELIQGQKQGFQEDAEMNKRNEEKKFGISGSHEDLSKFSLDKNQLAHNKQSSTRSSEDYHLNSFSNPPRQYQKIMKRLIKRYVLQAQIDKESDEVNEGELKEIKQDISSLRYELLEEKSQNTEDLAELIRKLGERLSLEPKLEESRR

Consider `CCOC(=O)C1(CCOc2ccccc2)CCN(Cc2cccs2)CC1`, for which the result in [1], in assay [2], in assay [3], in [4], in [6] and in assay [7] was inactive. In addition, the outcome in assay [8], in assay [9], in assay [10], in assay [11], in [12] and in assay [13] was inactive. Also, the result in assay [14], in [15] and in assay [16] was inactive. Moreover, in [5], the inhibition is 80% (active).
Regarding `COc1cccc(NC(=O)CCC(=O)N2CC(C)Oc3ccc(C)cc32)c1` (stereo not given), the outcome in [1], in assay [2], in [3], in assay [4], in assay [6] and in [7] was inactive. Besides, the result in [8], in [9], in [10], in [11], in assay [12] and in assay [14] was inactive. For the same compound, the outcome in assay [15] and in [16] was inactive. Moreover, the figures for the inhibition in assay [5] and in assay [13] were 85% (active) and 42.1% (active), respectively.
On to `CC(OCC(O)CN(C)CCOc1ccccc1)c1ccc(Cl)cc1` (stereo not given), for which the outcome in assay [1], in [2], in [3], in [4], in assay [7] and in [8] was inactive. In addition, the compound was called inactive in assay [9], in assay [10], in assay [11], in assay [12], in assay [14] and in [15]. The result in [16] was inactive. Further, the inhibition was 94% (active) in assay [5], 44% (active) in [6] and 22.2% (active) in [13].
With `CN1CCN(c2nc(-c3cccnc3)nc3scc(-c4ccccc4)c23)CC1`, the outcome in [1], in [2], in assay [3], in assay [4], in assay [5] and in assay [6] was inactive. In addition, the outcome in assay [7], in [8], in assay [9], in [10], in assay [11] and in assay [12] was inactive. Also, the result in assay [13], in [14], in [15] and in assay [16] was inactive.
Regarding `Cc1c(CCOC(=O)c2cccc([N+](=O)[O-])c2)sc[n+]1CC(=O)c1ccccc1`, the result in assay [1], in [2], in [3], in assay [4], in assay [6] and in [7] was inactive. Besides, the outcome in assay [8], in [9], in assay [10], in assay [11], in assay [12] and in assay [14] was inactive. The outcome in assay [15] and in assay [16] was inactive. The inhibition was 88% (active) in assay [5] and 28.9% (active) in assay [13].
`CC(C)(c1ccccc1)c1ccc(OCCCNCCO)cc1`: the result in assay [1], in assay [2], in assay [3], in [4], in assay [6] and in [7] was inactive. In addition, the result in [8], in assay [9], in assay [10], in assay [11], in [12] and in assay [14] was inactive. Further, the result in assay [15] and in assay [16] was inactive. Also, the inhibition was 79% (active) in assay [5] and 13.3% (active) in assay [13].
Consider `Cc1cccc(C(=O)Nc2sc(-c3ccccc3)cc2C(=O)O)c1`, for which the result in assay [1], in assay [2], in [3], in assay [4], in assay [6] and in assay [7] was inactive. The result in assay [8], in assay [9], in [10], in [11], in assay [12] and in assay [14] was inactive. For the same compound, the result in [15] and in [16] was inactive. Further, the inhibition in assay [5] is 98% (active); in assay [13], 19.4% (active).
Take `Cc1cc(Nc2ccccc2)nc2cc(O)ccc12`: the result in [1], in assay [2], in assay [3], in [4], in [7] and in assay [8] was inactive. Besides, the outcome in [9], in assay [10], in assay [11], in assay [12], in assay [14] and in [15] was inactive. The outcome in assay [16] was inactive. Moreover, the inhibition is 93% (active) in [5], 52% (active) in assay [6] and 14.4% (active) in [13].
With `COC(=O)CSc1nn(-c2ccc(F)cc2)c(=S)s1`, the result in assay [1], in assay [2], in assay [3], in assay [4], in [7] and in assay [8] was inactive. Moreover, the compound was classed as inactive in assay [9], in assay [10], in assay [11], in assay [12], in assay [14] and in assay [15]. Further, the outcome in [16] was inactive. For the same compound, the figures for the inhibition in assay [5], in assay [6] and in [13] were 90% (active), 39% (active) and 39.2% (active), respectively.
Turning to `CCCOc1ccc(-c2nc(SCc3ccccc3)[nH]c(=O)c2C#N)cc1OC`, the result in [1], in [2], in assay [3], in [4], in [6] and in assay [7] was inactive. Moreover, the result in assay [8], in assay [9], in assay [10], in [11], in [12] and in assay [13] was inactive. For the same compound, the result in [14], in assay [15] and in [16] was inactive. Also, the inhibition in assay [5] is 66% (active).
For `O=C(C[n+]1cccc(CNC(=O)c2ccc(OC(F)F)cc2)c1)Nc1ccc(SC(F)F)cc1`, the outcome in [1], in assay [2], in assay [3], in assay [4], in assay [6] and in assay [7] was inactive. The outcome in assay [8], in assay [9], in assay [10], in assay [11], in [12] and in assay [13] was inactive. Moreover, the result in assay [14], in [15] and in [16] was inactive. Also, the inhibition in assay [5] was 94% (active).
For `Cc1[nH]nc(-c2ccc(O)cc2O)c1-c1ccc(Cl)cc1`, the result in assay [1], in assay [2], in assay [3], in assay [4], in [6] and in assay [7] was inactive. Moreover, the outcome in assay [8], in [9], in [10], in assay [11], in [12] and in assay [14] was inactive. In addition, the outcome in assay [15] and in assay [16] was inactive. In addition, the inhibition in assay [5] is 86% (active); in assay [13], 23.5% (active).
`O=C(OC1C2CCC1C1CN(CCc3ccccc3)CC12)c1ccccc1` (stereo not given): the result in assay [1], in assay [2], in assay [3], in [4], in assay [5] and in assay [7] was inactive. Moreover, the result in [8], in assay [9], in [10], in [11], in [12] and in assay [13] was inactive. Further, the result in assay [14], in assay [15] and in [16] was inactive. For the same compound, the inhibition in assay [6] was 44% (active).
As to `COc1cc(/C=C2\SC(=O)N(c3ccccc3Cl)C2=O)cc([N+](=O)[O-])c1O`, the outcome in assay [1], in [2], in assay [3], in [4], in assay [6] and in [7] was inactive. In addition, the result in assay [8], in [9], in [10], in assay [11], in assay [12] and in assay [14] was inactive. In addition, the outcome in [15] and in [16] was inactive. The inhibition is 84% (active) in assay [5] and 26% (active) in [13].
As to `COc1ccccc1Nc1nc(NCC2CCCO2)c2ccccc2n1` (stereo not given), the outcome in assay [1], in assay [2], in [3], in assay [4], in assay [7] and in [8] was inactive. The compound was classed as inactive in assay [10], in assay [11], in assay [12], in assay [14], in assay [15] and in [16]. Further, the inhibition in assay [5] is 91% (active); in assay [6], 50% (active); in assay [9], 10% (active); in assay [13] it was 31.5% (active).
